FMDV antiviral: blocks foot and mouth disease virus; FMDV antiviral cell-based qHTS; Potency, µM (series often up to 57.9 µM), actives largely listed as inhibitors; 410,000 compounds, 1.2% hits; calls by dose curve; tested in HEK293T cells; further: read-out not given here; nearly all actives have a fitted effect of over 45% in size
HCMV antiviral: human cytomegalovirus inhibition. HFF cells, HCMV-luciferase reporter, 72 h; active compounds read low. activity change, negative = inhibition, % at 57.5 µM. 410,000 compounds, 4.5% hits. AID 1259415; in the data active means activity change below about -60%; inconclusive means no clear call, values can overlap the other calls; inactive means above about -39%
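Two-dose cell screen: HFF monolayers treated with compounds and infected with luciferase-expressing HCMV at 1 PFU/cell, 72 h at 37C, then lysed for luciferase measurement.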
LASV entry inh: blocks Lassa virus binding to or entry into cells; Lassa virus pseudotype entry inhibition, cell reporter; Potency, µM (top dose mostly 37.9 µM), most hits filed as inhibitors; 300,000 compounds, 1.2% hits; AID 540256; calls by dose curve; tested in HEK293 cells; further: nearly all actives have a fitted effect of over 50% in size
HCV inhibitor: HCV inhibition | Huh7.5.1 HCVcc-Cre infection, luciferase reporter, 44 h | Potency, µM (series often up to 41.8 µM), usual class: inhibitors | 340,000 compounds, 3.4% hits | AID 651820; active means well fitted inhibition curve with a large enough effect; inconclusive means small, poorly fitted or top-dose-only effect, or another doubt; inactive means no such curve, though single readings can be large or run the other way
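Infectious HCV cell culture screen: compound-treated cells (1,000/well, pre-plated 4 h) are infected with HCVcc-Cre at roughly 0.5 moi and grown 44 h. Infection is quantified by luciferase signal after 15 min substrate incubation at room temperature.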
Marburg entry inh: inhibitors of Marburg virus binding or cell entry; Potency, µM (highest dose often 37.8 µM), hits mostly inhibitors; Marburg virus pseudotyped entry inhibition, cell reporter; 300,000 compounds, 1.8% hits; calls by dose curve; tested in HEK293 cells
Of the large screens only hits and unclear results are named; the others gave an inactive call. Rows were chosen to be rich in hits. Some 7.9% of all compounds tested hit in one or more screens of this group.

COc1ccc(S(=O)(=O)N2CCOCC2)cc1NC(=O)C1COc2ccccc2O1 (stereo unspecified)	LASV entry inh inconclusive, Marburg entry inh inconclusive
Clc1ccc(NCc2nnc3n2CCCCC3)cc1	HCMV antiviral -99
Cc1cccc(CN2CCN([C@@H]3CS(=O)(=O)N[C@H]3COCc3ccccc3)CC2)c1	none (no result: LASV entry inh, HCV inhibitor, Marburg entry inh)
CN(C)S(=O)(=O)c1cccc(COC(=O)c2cc([N+](=O)[O-])ccc2N2CCOCC2)c1	FMDV antiviral inconclusive, LASV entry inh inconclusive, HCV inhibitor 13µM
Cc1nc(N(CCO)C2CCCCC2)c2nnn(Cc3ccccc3)c2n1	Marburg entry inh 10µM
CCOc1ccc(OCCC(=O)OCC(=O)Nc2ccc3c(c2)OCCO3)cc1	HCV inhibitor inconclusive
CCC1=C(CC2NCCc3ccccc32)CC2c3cc(OC)c(OC)cc3CCN2C1 (stereo unspecified)	FMDV antiviral inconclusive, HCMV antiviral -100, LASV entry inh inconclusive, HCV inhibitor inconclusive, Marburg entry inh inconclusive
COc1cccc(-c2cc3c(c(OC)c2)OCCN(S(=O)(=O)c2ccccc2OC(F)(F)F)C3)n1	none (no result: HCMV antiviral, LASV entry inh, HCV inhibitor, Marburg entry inh)
O=c1c(-c2cccs2)cc(-n2c(=O)[nH]c3ccccc32)cn1-c1ccccc1	none (no result: FMDV antiviral, LASV entry inh, HCV inhibitor, Marburg entry inh)
CCC(=O)NCc1nc2ccccc2n1Cc1ccccc1F	HCMV antiviral -99.4
CC1CCCc2sc3ncn(N)c(=N)c3c21 (stereo unspecified)	HCMV antiviral -63, HCV inhibitor inconclusive
CC(=O)C1=C(O)C(=O)N(c2ccc(Br)cn2)C1c1cccc([N+](=O)[O-])c1 (stereo unspecified)	HCMV antiviral -104.9 (no result: LASV entry inh, Marburg entry inh)
CCOc1cc(CNc2ccc(N(C)C)cc2)cc(Br)c1OCC(=O)NC(C)(C)C	FMDV antiviral 14.1µM, LASV entry inh inconclusive, HCV inhibitor 11.2µM
Cc1ccc(OCC(=O)Nc2cc(C(=O)O)cc(C(=O)O)c2)cc1C	HCMV antiviral -65
O=C(Nc1ccc(F)cc1)Nc1nnc(-c2ccncc2)s1	FMDV antiviral inconclusive, HCMV antiviral -94.7, LASV entry inh inconclusive, HCV inhibitor 25.1µM
CC(=O)NCCC(=O)Nc1sc2c(c1-c1nc3ccccc3[nH]1)CCCC2	HCV inhibitor 11.2µM
CN1C/C(=C/c2ccccc2[N+](=O)[O-])C(=O)/C(=C\c2ccccc2[N+](=O)[O-])C1	FMDV antiviral 17.8µM, LASV entry inh 8.91µM, HCV inhibitor inconclusive, Marburg entry inh 3.16µM
Cc1c(C(=O)NCC2COc3ccccc3O2)oc2ccc(S(=O)(=O)N3CC(C)CC(C)C3)cc12 (stereo unspecified)	HCV inhibitor inconclusive, Marburg entry inh inconclusive (no result: FMDV antiviral)
COCCCNC(=O)CSc1nc(-c2ccc(OC)cc2)[nH]c1-c1ccc(OC)cc1	HCMV antiviral -112.5 (no result: HCV inhibitor)
O=C(c1ccc2c(c1)OCO2)N(Cc1cccs1)C1(C(=O)NC2CCCCC2)CCCCC1	FMDV antiviral inconclusive, HCMV antiviral inconclusive, LASV entry inh inconclusive, HCV inhibitor inconclusive, Marburg entry inh 8.9µM
Cc1ccc(CN2C(=O)C(Cc3ccccc3)Nc3ncnc(N4CCOCC4)c32)cc1 (stereo unspecified)	none (no result: LASV entry inh, HCV inhibitor, Marburg entry inh)
Nc1c(C(=O)NCc2ccco2)c2nc3ccccc3nc2n1CCN1CCOCC1	HCMV antiviral -94, Marburg entry inh inconclusive
CCOc1ccccc1C(=O)N[C@H](C(=O)OCc1cc([N+](=O)[O-])cc2c1OCOC2)C(C)C	LASV entry inh inconclusive, HCV inhibitor 20µM, Marburg entry inh 11µM
Cc1ccc2c(=O)cc(C(=O)Nc3ccc(S(=O)(=O)N(C)Cc4ccccc4)cc3)oc2c1	none (no result: HCV inhibitor)
CCCCc1nnc(NC(=O)c2ccc(OCc3c(C)noc3C)cc2)s1	FMDV antiviral inconclusive, HCMV antiviral inconclusive, LASV entry inh inconclusive, Marburg entry inh inconclusive
CN1CCN(C(=S)c2ccc(Br)cc2)CC1	none
COc1ccccc1C(=O)NC(C(=O)NCCc1nc2ccccc2[nH]1)=C(C)C	Marburg entry inh inconclusive
O=C(Nc1ccc2c(c1)OCCO2)Nc1ccc2c(c1)OCO2	LASV entry inh 8.9µM, Marburg entry inh inconclusive
Cc1ccc2c(c1)C(c1ccccc1)N(C(=O)c1ccc(OC(C)C)cc1)CC(=O)N2 (stereo unspecified)	LASV entry inh inconclusive (no result: HCV inhibitor)
Cc1ccc(C)c(CN2C(=O)c3ccccc3S(=O)c3ccc(C(=O)NCCCN4CCCC4)cc32)c1 (stereo unspecified)	HCMV antiviral inconclusive, HCV inhibitor 7.08µM (no result: LASV entry inh, Marburg entry inh)
CCCn1c(=S)[nH]c2cc(C(=O)N3CCc4ccccc43)ccc2c1=O	HCV inhibitor inconclusive, Marburg entry inh inconclusive
CCOc1ccc(S(=O)(=O)c2c(C(=O)c3ccc(C)c(C)c3)cnc3ccccc23)cc1	none (no result: LASV entry inh, HCV inhibitor)
CN(c1cccnc1)c1ncnc2[nH]ncc12	none
CCOc1ccc(CCN2C(=S)N([C@@H](CC(C)C)CN3CCCC3CN3C(=S)NC[C@@H]3Cc3ccccc3)C[C@@H]2CC(C)C)cc1 (stereo partly specified)	HCMV antiviral inconclusive (no result: LASV entry inh, HCV inhibitor, Marburg entry inh)
CCNC(=S)Nc1cccc(S(=O)(=O)Nc2ccccc2OC)c1	none
CCCc1cc(=O)oc2cc(OCC(=O)NCCc3c[nH]c4ccc(OC)cc34)ccc12	HCV inhibitor 18µM (no result: LASV entry inh, Marburg entry inh)
Cc1ccc(/C=N/NC(=O)c2ccccn2)s1	LASV entry inh inconclusive, Marburg entry inh 6.5µM
CCOC(=O)c1sc(N2C(=O)c3oc4ccc(C)cc4c(=O)c3C2c2ccccc2F)nc1C (stereo unspecified)	none (no result: HCV inhibitor)
Cc1sc2ncnc(SC(C)C(=O)N3c4ccccc4Sc4ccccc43)c2c1C (stereo unspecified)	HCMV antiviral inconclusive, LASV entry inh inconclusive, HCV inhibitor inconclusive, Marburg entry inh 11µM
NC(c1ccccc1)c1cccs1 (stereo unspecified)	none (no result: LASV entry inh, HCV inhibitor, Marburg entry inh)
COc1ccc2c3c([nH]c2c1)[C@@H](CO)N(C(=O)CC1CC1)CC31CCN(Cc2ccncc2)CC1	HCMV antiviral -73.7 (no result: FMDV antiviral, LASV entry inh, HCV inhibitor, Marburg entry inh)
CCOC(=O)[C@]12Cc3cc(C)ccc3[C@H]1N(C(C)C)C(=O)c1ccccc12	FMDV antiviral 10µM, HCMV antiviral -98 (no result: LASV entry inh, HCV inhibitor, Marburg entry inh)
Cc1nc2ccc(F)cc2cc1C(=O)NCc1ccco1	none
C=CCOc1ccc(CNc2nccs2)cc1OC	HCV inhibitor 10µM
COc1cc(OC)cc(C(=O)N[C@H](C(=O)OCc2cc(=O)oc3cc(C)ccc23)C(C)C)c1	HCV inhibitor inconclusive, Marburg entry inh inconclusive
CCOc1ccc(C(C)=O)cc1COC(=O)c1cc([N+](=O)[O-])ccc1N1CCOCC1	HCV inhibitor inconclusive, Marburg entry inh inconclusive
C=CC[n+]1c(/C=C/c2ccc(OC(C)=O)c(OC)c2)ccc2ccccc21	HCMV antiviral -100, HCV inhibitor inconclusive (no result: LASV entry inh, Marburg entry inh)
Cc1cccc(N(CC(=O)NCCSCc2ccc(Cl)cc2)S(C)(=O)=O)c1C	LASV entry inh 13µM, Marburg entry inh inconclusive (no result: HCV inhibitor)
COc1cccc(NC(=O)CSC2=Nc3ccccc3C3=NC(CC(=O)NCCc4ccccc4)C(=O)N23)c1 (stereo unspecified)	none (no result: HCV inhibitor, Marburg entry inh)
COCCCNC(=O)c1oc2ccc(S(=O)(=O)N3CCOCC3)cc2c1C	none
CCC(=NCc1ccco1)c1c(O)n(-c2ccc(Cl)cc2)c(=O)[nH]c1=O	LASV entry inh inconclusive, Marburg entry inh inconclusive
CCc1ccc(CNC(=O)CN2C(=O)c3cccnc3Oc3ccc(C)cc32)cc1	HCMV antiviral inconclusive (no result: HCV inhibitor, Marburg entry inh)
CCn1ccc2cc(S(=O)(=O)N3CCCN(C(=O)Nc4cc(Cl)ccc4C)CC3)ccc21	none (no result: HCV inhibitor, Marburg entry inh)
